Results on 42 molecules are retold here after PMC4336329 (PLoS ONE, 2015).

Screen size: about 310,000 compounds; about 14,000 (4.5%) showed an effect of 50% or more. The effect is printed as a negative number. Only a selection was taken, and strong results are over-represented in it overall.
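Also: peak tail current of the secondary pulse compared with the same well before compound.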

Chain of human ether-à-go-go-related gene (hERG) potassium channel (Q12809 whole entry, looked up): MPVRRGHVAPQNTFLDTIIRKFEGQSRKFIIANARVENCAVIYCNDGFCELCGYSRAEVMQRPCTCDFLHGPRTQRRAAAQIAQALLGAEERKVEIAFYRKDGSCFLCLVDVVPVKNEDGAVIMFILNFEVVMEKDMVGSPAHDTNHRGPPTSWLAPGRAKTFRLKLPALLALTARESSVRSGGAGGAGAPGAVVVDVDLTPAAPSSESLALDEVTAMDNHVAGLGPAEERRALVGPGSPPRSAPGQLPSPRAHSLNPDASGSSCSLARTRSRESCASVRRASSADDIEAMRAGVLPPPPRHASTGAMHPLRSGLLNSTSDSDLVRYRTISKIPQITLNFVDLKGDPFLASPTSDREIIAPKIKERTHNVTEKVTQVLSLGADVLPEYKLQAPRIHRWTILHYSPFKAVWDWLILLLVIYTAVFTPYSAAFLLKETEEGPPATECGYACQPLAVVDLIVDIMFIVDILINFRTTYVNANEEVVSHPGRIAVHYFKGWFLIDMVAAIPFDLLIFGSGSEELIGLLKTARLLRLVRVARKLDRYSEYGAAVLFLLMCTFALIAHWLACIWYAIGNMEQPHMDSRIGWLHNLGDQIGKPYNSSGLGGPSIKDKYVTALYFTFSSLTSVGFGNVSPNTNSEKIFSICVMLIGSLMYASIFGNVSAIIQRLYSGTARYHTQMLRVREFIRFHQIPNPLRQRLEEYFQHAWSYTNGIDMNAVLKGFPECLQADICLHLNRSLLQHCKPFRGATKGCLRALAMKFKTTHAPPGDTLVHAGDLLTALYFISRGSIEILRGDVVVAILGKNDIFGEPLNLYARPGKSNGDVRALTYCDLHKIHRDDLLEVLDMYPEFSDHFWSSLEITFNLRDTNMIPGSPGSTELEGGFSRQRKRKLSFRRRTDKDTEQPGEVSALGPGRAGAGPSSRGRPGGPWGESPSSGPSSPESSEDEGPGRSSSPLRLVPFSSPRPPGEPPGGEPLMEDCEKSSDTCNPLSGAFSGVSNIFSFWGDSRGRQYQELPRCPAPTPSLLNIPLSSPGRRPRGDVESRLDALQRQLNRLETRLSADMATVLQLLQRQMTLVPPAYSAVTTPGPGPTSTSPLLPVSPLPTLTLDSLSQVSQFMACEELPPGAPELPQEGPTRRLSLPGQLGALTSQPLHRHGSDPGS

This experiment has as its target human ether-à-go-go-related gene (hERG) potassium channel (human, UniProt Q12809). Nature of the experiment: primary screen, population patch clamp on CHO cells stably expressing hERG; higher = less effect of the substance.
Regarding `CC(C)NCCCOc1ccc(C(C)(C)c2ccccc2)cc1.O=C(O)C(=O)O`, the “hERG current change (%, negative = inhibition) at 10uM” value is 7.21%.

Turning to `Cn1c(SCC2CCCO2)nnc1-c1cccc([N+](=O)[O-])c1` (stereo not drawn), the “hERG current change (%, negative = inhibition) at 10uM” value is reported as 8.76%. For `COc1ccccc1NCC(=O)n1nc(C)cc1C` the value was 29.8%; for `O=C(O)C(=O)O.O=[N+]([O-])c1ccc(CNC2CCCc3ccccc32)cc1` (stereo not drawn), -51.7%; for `Fc1ccc(SCCc2ccncc2)cc1`, -29.9%. The figure for `COc1ccc2[nH]c3c(c2c1)CCNC3C.Cl` (stereo not drawn) is 14.7%; for `CC(=O)N(c1ccccc1)c1nc(C)cc(C)c1C#N` it is 12.1%. The figure for `COc1cccc(NCc2nnc(SCC(=O)NC3CCS(=O)(=O)C3)n2C2CCCCC2)c1` (stereo not drawn) is 12.7%; for `COc1ccc2cc(C(=O)C3CCCN(Cc4cnc(C)s4)C3)ccc2c1` (stereo not drawn) it is -28.8%.

As to `O=C(NCC1CCCO1)C(c1ccco1)N(Cc1ccc(F)cc1)C(=O)CN1C(=O)c2ccccc2S1(=O)=O` (stereo not drawn), the “hERG current change (%, negative = inhibition) at 10uM” value is recorded as -7.48%.

Take `Cc1nn(-c2cccc(Cl)c2)c2nc(-c3ccco3)cc(C(=O)O)c12`: the “hERG current change (%, negative = inhibition) at 10uM” value is given as 19%. For `COc1cccc(-c2nn(-c3ccccc3)cc2CN(C)Cc2ccon2)c1` the value was 9.02%; for `Cc1ccc(C(=O)NC(C(=O)Nc2ccccc2)c2ccccc2)cc1` (stereo not drawn), 19.7%. With `Cc1noc(NC(=O)c2ccccc2C(F)(F)F)c1C#N`, the “hERG current change (%, negative = inhibition) at 10uM” value turned out to be -46%.

Take `CC(C)C(=O)Nc1cccc(NC(=S)NC(=O)c2ccccc2Cl)c1`: the “hERG current change (%, negative = inhibition) at 10uM” value was -9.02%. Consider `COc1ccc(NC(=S)N(Cc2cccnc2)Cc2ccco2)cc1`, for which the “hERG current change (%, negative = inhibition) at 10uM” value is reported as -24.5%. Take `CCOC(=O)c1[nH]c2cc3c(cc2c1NC(=O)CN1CCc2ccccc2C1)OCO3`: the “hERG current change (%, negative = inhibition) at 10uM” value is listed as -0.934%. As for `CCCC(=O)N1CCN(c2ccc(NC(=O)c3cc4ccccc4o3)cc2Cl)CC1`, the “hERG current change (%, negative = inhibition) at 10uM” value is on record as -56.8%. The figure for `O=C(NCCc1c[nH]c2ccccc12)C1Cc2ccccc2CN1C(=O)c1ccco1` (stereo not drawn) is -71.6%; for `C=CCn1c(C)cc(C(=O)CSc2nnc(NCc3ccccc3)s2)c1C` it is -8.54%. For `O=c1[nH]nc(C(F)(F)F)c2nnn(Cc3ccccc3Cl)c12` the value was 14.1%; for `Clc1ccc(Nc2ccc(NCc3ccccc3)nn2)cc1`, -37.8%; for `O=C1CCCc2ccccc2N1Cc1ccc(Cl)cc1Cl`, -18.2%. For `COC(=O)c1ccc(C2/C(=C(\O)c3ccc4c(c3)OCCO4)C(=O)C(=O)N2CCCN(C)C)cc1` (stereo not drawn) the value was -55.9%; for `COc1ccc(CN2CCN(S(=O)(=O)c3ccc(NC(C)=O)cc3)CC2)cc1.O=C(O)C(=O)O`, -29.4%.

Consider `O=C(CN1CCN(c2ccccc2)CC1)Nc1ccc(F)cc1`, for which the “hERG current change (%, negative = inhibition) at 10uM” value is on record as -39.7%. For `CC1CCCC(NC(=O)CSc2ccc(F)cc2)C1C` (stereo not drawn) the value was 18.7%. The figure for `CCOC(=O)c1cc2[nH]c3ccccc3c2[n+](-c2ccc([N+](=O)[O-])cc2)c1N.O=C([O-])C(F)(F)F` is -58.4%; for `CN(C)S(=O)(=O)c1ccc(Cl)c(NC(=O)CN2CCN(Cc3ccc4c(c3)OCO4)CC2)c1` it is -64.6%.

Regarding `Nc1nc(-c2ccc3c(c2)NC(=O)CO3)cs1`, the “hERG current change (%, negative = inhibition) at 10uM” value is recorded as 15.5%. The figure for `Cc1cccc(N2CCN(C(=O)CCN3C(=O)C4C5C=CC(C5)C4C3=O)CC2C)c1` (stereo not drawn) is -18.2%.

As for `COC(=O)c1sccc1NC(=O)c1csc2c1CCCC2`, the “hERG current change (%, negative = inhibition) at 10uM” value is -10.9%. The figure for `COc1ccccc1N1CCN(C(=O)c2c(-c3ccccc3Cl)noc2C)CC1` is -51.2%; for `O=C(CSc1ccc2nnc(-c3cccnc3)n2n1)Nc1ccccc1` it is -17.8%. On to `CCN(CC)c1ccc(N)cc1S(=O)(=O)Nc1ccc(OC)cc1`, for which the “hERG current change (%, negative = inhibition) at 10uM” value is given as -4.91%. For `C=C[C@@H]1C2=CCOC(=O)C2=CO[C@H]1O[C@@H]1O[C@H](CO)[C@@H](O)[C@H](O)[C@H]1O` the value was 20.1%; for `CCOC(=O)C1CCCN(S(=O)(=O)c2cccc3cccnc23)C1` (stereo not drawn), -14.9%; for `C=CCn1c(SCc2cc(=O)n3ccsc3n2)nc2scc(C3CC3)c2c1=O`, -9.75%. With `CCCOc1ccc(N2C(=O)CC(N3CCN(c4ccc([N+](=O)[O-])cc4)CC3)C2=O)cc1` (stereo not drawn), the “hERG current change (%, negative = inhibition) at 10uM” value is listed as -73.8%. Consider `CCn1cc(CN2CCN(Cc3ccsc3)C(CCO)C2)cn1` (stereo not drawn), for which the “hERG current change (%, negative = inhibition) at 10uM” value is -3.26%. `Oc1c(CN2CCOCC2)cc(-c2ccccc2)cc1CN1CCOCC1`: the “hERG current change (%, negative = inhibition) at 10uM” value is -12.7%. On to `N#Cc1ccc(NCCc2ccccn2)c([N+](=O)[O-])c1`, for which the “hERG current change (%, negative = inhibition) at 10uM” value is -74%.
